# This is a sample that favours compounds with a hit; in the whole collection about 2.6% have one here.
# p53 reactivation: re-activators of mutant p53. H1299 p53-A138V BP100-luciferase reporter, luminescence, 24 h. Potency, µM (highest dose often 92.2 µM), most hits filed as activators. 0.063% of 320,000 active. AID 504706; active = well fitted activation curve with a large enough effect; inconclusive = small, poorly fitted or top-dose-only effect; inactive = no such curve, though single readings can be large or run the other way; note: nearly all actives have a fitted effect of over 45% in size
#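 H1299 (p53-null), stable ts p53-A138V + BP100-Luc; 1000 cells/well, Opti-MEM/10% FBS; cpd 4 pt, 1:5; 24 h, 37 deg C, 5% CO2; detection reagent 10 min RT; luminescence.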
# TRPV1 agonist: agonists of human vanilloid receptor 1 (TRPV1); Q8NER1; TRPV1-expressing cells, Fluo-8 calcium influx, agonist mode; activation, % at 8.33 µM; 0.19% of 320,000 active; AID 540275; in the data active = activation above about 80%; inconclusive = between about 30% and that limit
#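 Fluo-8 calcium influx in TRPV1-expressing cells, kinetic read (ex 480/em 520 nm). Compound added and read 3 min for agonist activity, followed by capsaicin at EC20 final and 2 min further read for enhancement.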
# KCNH2 3.1 block: inhibitors of human KCNH2 3.1 potassium channel isoform | U2OS KCNH2 3.1, thallium flux FluxOr; stronger effect = lower value | activity change, % (tested at about 1.8 µM) | 0.95% of 340,000 active | AID 720553;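 active = maximum activity change below -70%; inconclusive = maximum activity change from -70% to -50%; inactive = maximum activity change above -50%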;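 note: thallium influx rate constant from kinetic fluorescence after stimulation buffer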
#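 Thallium flux via FluxOr fluorescence (Red40 quencher, 45 min loading) in U2OS cells virally expressing the KCNH2 3.1 isoform (1.77 x 10^8 /mL virus, overnight at 37 C). Rate constants from 2-min kinetic reads post-stimulation, normalised to positive and negative controls.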
# hERG WT inh: KCNH2 (human, wildtype) channel inhibition; Q12809; U2OS, BacMam KCNH2, thallium flux FluxOr; stronger effect = lower value; activity change, % at 1.84 µM; 0.37% of 340,000 active;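 active = maximum activity change below -70%; inconclusive = maximum activity change between -70% and -50%; inactive = maximum activity change above -50%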
#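 U2OS cells transduced with wild-type KCNH2 virus are loaded with FluxOr dye for 45 min, and thallium flux is measured in kinetic reads before and after stimulation buffer. Rate constants are normalized to DMSO controls.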
# TRPV1 PAM: potentiators of human vanilloid receptor 1 (TRPV1); Q8NER1; TRPV1-expressing cells, Fluo-8 calcium influx, capsaicin EC20 potentiation; potentiation, % at 8.33 µM; 0.02% of 320,000 active; in the data active = potentiation above about 80%; inconclusive = between about 30% and that limit
#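 TRPV1-expressing cells were cultured overnight at 35.5C and loaded with Fluo-8 calcium dye for 40 to 90 min at room temperature. After a 10 s baseline, compound was added and calcium influx was read kinetically for 3 min (ex 480/em 520 nm).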
# ClpP mod: qHTS Assay for Activators of ClpP; purified B. subtilis ClpP, FRET peptide cleavage, 20 min; Potency, µM (highest dose often 57.5 µM); 1.9% of 340,000 active; AID 651965, 2013; active = well fitted falling curve with a large enough effect; inconclusive = small, poorly fitted or top-dose-only effect; inactive = no such curve, though single readings can be large or run the other way; note: the source files actives as falling curves though it sought activators and does not explain the sign; nearly all actives have a fitted effect of over 65% in size
# Target sequence (P80244 whole entry, looked up): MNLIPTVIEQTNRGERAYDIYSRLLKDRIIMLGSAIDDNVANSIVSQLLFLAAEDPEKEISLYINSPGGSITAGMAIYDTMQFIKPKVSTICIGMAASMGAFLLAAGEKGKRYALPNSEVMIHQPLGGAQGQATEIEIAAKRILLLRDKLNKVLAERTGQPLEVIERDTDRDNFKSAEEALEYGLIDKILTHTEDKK
#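 ClpP 10 microg/mL final, pH 8 Tris/KCl buffer with BSA, glycerol, Tween-20; compound pinned in; FRET-FV substrate; RT 20 min; Ex320/Em430; ΔFRET vs ADEP 5.8 microM, DMSO, no enzyme.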
# Numbers stand for hits; . = inactive; ? = inconclusive; / = no result shown; ! = not active in a repeat.
SMILES,p53 reactivation,TRPV1 agonist,KCNH2 3.1 block,hERG WT inh,TRPV1 PAM,ClpP mod
CC(C)(C)c1ccc(OCC(=O)NCc2ccco2)cc1,.,?,.,.,.,.
CC(C)c1ccc(NC(=O)CSC2=Nc3ccccc3C3=NC(CC(=O)NCc4ccc(F)cc4)C(=O)N23)cc1 (stereo not drawn),/,/,/,/,/,.
Cc1ccc(NC(=O)C(Cc2ccccc2)NS(=O)(=O)c2ccc3c(c2)c(=O)n(C)c(=O)n3C)cc1 (stereo not drawn),/,/,/,/,/,.
Cc1cccc(Nc2nnc(-c3ccc(C)c(S(=O)(=O)NCC4CCCO4)c3)c3ccccc23)c1 (stereo not drawn),/,/,/,/,/,.
CC(C)Cn1c(N)c(C(=O)NCC2CCCO2)c2nc3ccccc3nc21 (stereo not drawn),.,.,.,.,.,28µM
CC(C)CCn1cnc2c(cnn2-c2ccc(F)cc2)c1=O,?,.,-137,-181,.,.
OC1(c2ccc(Br)cc2)CCN(Cc2cccc(Br)c2)CC1,/,.,-76,.,.,.
Cc1ccc(NC2=C(CC(=O)O)C(c3ccc(F)cc3)N(c3ccc(C)cc3)C2=O)cc1 (stereo not drawn),/,/,/,/,/,.
COC(=O)c1sc2nc[nH]c(=O)c2c1C,.,.,.,.,.,16µM
C[n+]1ccnc2ccccc21,/,/,/,/,/,.
O=C(NCCCN1CCN(c2ccccc2F)CC1)c1ccc2nc(CCc3ccccc3)oc2c1,/,/,/,/,/,.
O=C(Nc1cccc([N+](=O)[O-])c1)c1ccncc1,.,.,.,.,.,.
CCN(CC)CCCNC(=O)c1cn(CC(C)C)c(=O)c2c1c1ccccc1n2C,.,.,.,.,.,15.8µM
CCC(c1nnnn1Cc1ccc(OC)cc1)N(CCCO)Cc1cc2cc3c(cc2[nH]c1=O)OCO3 (stereo not drawn),.,.,.,.,.,22.4µM
Cc1ccc(Cn2c(=N)c(C(=O)NCC3CCCO3)cc3c(=O)n4cccc(C)c4nc32)cc1 (stereo not drawn),.,81.8,.,.,.,.
CCOc1ccc(S(=O)(=O)Nc2ncn[nH]2)cc1,.,.,.,.,.,/
CCOC(=O)c1c(NC(=O)C2C3C=CC(CC3)C2C(=O)O)sc(C)c1C (stereo not drawn),.,.,.,.,.,28µM
COc1ccccc1-c1cn(CC[C@H]2CC[C@@H](NS(=O)(=O)c3ccccc3C)[C@@H](CO)O2)nn1,/,/,/,/,/,.
C=Cc1ccc(Cn2c(C)c(CNCc3ccc(SC)cc3)c(C(=O)O)c2C)cc1,/,/,/,/,/,.
Cc1cccc(N(C)C(=O)Cn2cnc3nc4c(cc3c2=O)CCCC4)c1,/,/,/,/,/,.
O=C(Nc1ccc(F)c(F)c1)c1cc(S(=O)(=O)N2CCN(c3ccccn3)CC2)ccc1F,.,.,-78.5,.,.,.
C=CCn1cc(-c2cccc(Cl)c2)cc(C#N)c1=O,.,.,.,.,.,28.2µM
COc1ccccc1C(=O)Nc1ccc(NC(=O)c2ccco2)cn1,.,.,.,.,.,/
CCOc1ccccc1OCCCCn1c(-c2ccc(Cl)cc2)nc2ccccc2c1=O,/,/,/,/,/,.
COc1ccc(N2CCN(CCCNC(=O)CCC(=O)N3CCOc4ccc(Cl)cc43)CC2)cc1,.,.,-80.0,.,.,.
SMILES,p53 reactivation,TRPV1 agonist,KCNH2 3.1 block,hERG WT inh,TRPV1 PAM,ClpP mod
COc1ccc(CNc2ccc3c(c2)ncn3C)cc1OC,.,.,.,.,.,/
O=C(CSc1nnc2ccc(-c3ccccn3)nn12)Nc1ccccc1,.,.,.,.,.,.
COC(=O)Cc1[nH]nc2c1C(c1cccc(OC)c1OC)C(C#N)=C(N)O2 (stereo not drawn),.,.,.,.,.,28µM
Cc1cc(/C=C/c2c(C)cnc3ccccc23)ccc1N(C)C,/,/,/,/,/,.
COc1ccc(-c2ccnc3c(C#N)cnn23)cc1,.,.,.,.,.,/
COc1ccc(CNCC(O)(c2ccc(F)cc2)c2ccc(F)cc2)cc1,.,.,-104.9,.,?,/
Cc1ccc(N2CCN(C(=O)N3CCOCC3)CC2)c(C)c1,.,83,?,.,.,/
COC(=O)COc1cc(C)cc2oc(=O)c(CC(=O)OC)c(C)c12,.,.,.,.,.,14µM
Cc1nc2ccccc2cc1OCc1ccccc1,.,?,.,.,.,.
